± gives the standard deviation of the averaged measurements.
tested on: CLZ3 (HCA2 human fibroblast dual HR-NHEJ reporter); assay: NHEJ repair efficiency (GFP+ cells) relative to control (log10 fold); higher = more non-homologous end joining; settings: 5 µM; doxycycline 0.5 ug/mL
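Further: compound given one day ahead of doxycycline, which switches on I-SceI endonuclease to cut the chromosomally integrated reporter and create DSBs.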

Compound	NHEJ repair efficiency (log10)
O=C1C[C@@H](c2ccc(O)c(O)c2)Oc2cc(O)cc(O)c21 [Eriodictyol]	-0.0055
O=c1c(O[C@@H]2O[C@H](CO)[C@@H](O)[C@H](O)[C@H]2O)c(-c2ccc(O)c(O)c2)oc2cc(O)cc(O)c12 [Isoquercitrin]	-0.0426
COc1cc([C@@H]2[C@H]3CO[C@@]4(O)C(=O)[C@@H]2C=C([C@H]2Oc5cc(O)cc(O)c5C(=O)[C@@H]2O)[C@@H]34)ccc1O [Silydianin]	-0.0155 ± 0.092
CC1(C)[C@@H](O[C@H]2O[C@H](C(=O)O)[C@@H](O)[C@H](O)[C@H]2O[C@@H]2O[C@H](C(=O)O)[C@@H](O)[C@H](O)[C@H]2O)CC[C@]2(C)[C@H]3C(=O)C=C4[C@@H]5C[C@@](C)(C(=O)O)CC[C@]5(C)CC[C@@]4(C)[C@]3(C)CC[C@@H]12 [Monoammonium glycyrrhizinate]	-0.145
CC(/C=C/C=C(\C)C(=O)O[C@@H]1O[C@H](CO)[C@@H](O)[C@H](O)[C@H]1O)=C\C=C\C=C(C)\C=C\C=C(/C)C(=O)O[C@@H]1O[C@H](CO[C@@H]2O[C@H](CO)[C@@H](O)[C@H](O)[C@H]2O)[C@@H](O)[C@H](O)[C@H]1O [Crocin Ii]	-0.0199
C=C1C(=O)O[C@@H]2/C=C(\C)CC/C=C(\C)CC[C@@H]12 [Costunolide]	-0.04
Oc1cc(O)c2c(c1)O[C@H](c1cc(O)c(O)c(O)c1)[C@H](O)C2 [(-)Epigallocatechin]	-0.0905
O=C(/C=C/c1ccc(O[C@@H]2O[C@H](CO)[C@@H](O)[C@H](O)[C@H]2O)cc1)c1ccc(O)cc1O [Isoliquiritin]	-0.0606
C[C@H]1[C@H](C)CC[C@]2(C(=O)O)CC[C@]3(C)C(=CC[C@@H]4[C@@]5(C)C[C@@H](O)[C@H](O)[C@@](C)(CO)[C@@H]5[C@H](O)C[C@]43C)[C@H]12 [Madecassic acid]	0.0926
COc1ccc(-c2coc3cc(O)cc(O)c3c2=O)cc1 [Biochanin A]	-0.0507
C=C1CCC[C@]2(C)C[C@]3(O)OC(=O)C(C)=C3C[C@@H]12 [Atractylenolide Iii]	0.00444
COc1cc2ccc(=O)oc2cc1OC [Scoparone]	0.0322
COc1c2ccoc2c(OC[C@@H](O)C(C)(C)O)c2oc(=O)ccc12 [Byakangelicin]	0.0236
NCCCC(=O)O [g-Aminobutyric acid]	0.0698
COc1ccc(-c2cc(=O)c3c(O)cc(O[C@@H]4O[C@H](CO[C@@H]5O[C@@H](C)[C@H](O)[C@@H](O)[C@H]5O)[C@@H](O)[C@H](O)[C@H]4O)cc3o2)cc1 [Linarin]	-0.0758
O=c1c(-c2ccc(O)cc2)coc2cc(O)ccc12 [Daidzein]	-0.0789
O=c1c(O)c(-c2ccc(O)c(O)c2)oc2cc(O)ccc12 [Fisetin]	-0.223
COc1ccc(-c2oc3c(CC=C(C)C)c(O[C@@H]4O[C@H](CO)[C@@H](O)[C@H](O)[C@H]4O)cc(O)c3c(=O)c2O[C@@H]2O[C@@H](C)[C@H](O)[C@@H](O)[C@H]2O)cc1 [Icarrin]	-0.0369
C[C@@H](CC[C@@]1(O)O[C@H]2C[C@H]3[C@@H]4CC[C@@H]5C[C@@H](O[C@@H]6O[C@H](CO)[C@H](O)[C@H](O)[C@H]6O[C@@H]6O[C@H](CO)[C@@H](O)[C@H](O)[C@H]6O)CC[C@]5(C)[C@H]4CC[C@]3(C)[C@H]2[C@@H]1C)CO[C@@H]1O[C@H](CO)[C@@H](O)[C@H](O)[C@H]1O [Timosaponin b- II]	0.192
COc1ccc2c(c1O)-c1c(O)c(OC)cc3c1[C@H](C2)[N+](C)(C)CC3 [Magnoflorine iodide]	0.122
O=C(O)Cc1c(C=CC(=O)OC(Cc2ccc(O)c(O)c2)C(=O)O)ccc(O)c1O (centres undefined) [Salvianolic Acid D]	-0.0658
C[C@@H]1C(=O)O[C@H]2C[C@@]34O[C@@H]5OC(=O)[C@H](O)[C@@]56[C@H](C(C)(C)C)[C@H](O)C(OC3=O)[C@]64[C@]21O (some centres undefined) [Ginkgolide J]	0.0205
COc1cc(CNC(=O)CCCCCCC(C)C)ccc1O [Dihydrocapsaicin]	-0.263
CC1(C)CC[C@]2(C(=O)O)CCC3=C([C@@H](CCl)C[C@@H]4[C@@]5(C)C[C@H](O)[C@H](O)[C@@](C)(C(=O)O)[C@@H]5CC[C@@]34C)[C@@H]2C1 [Tenuigenin]	0.0402

From the supplement of paper PMC7380943
